# Reference: ChEMBL document CHEMBL3988442, “University of Dundee, Small-Polar-MMV Screening Library” (2021)
# For some of these results: Results with a measured potency or affinity are listed apart.
# Tests used:
# Design in all cases: scale not given: direction of the effect not stated beside the values
# [1] = target: Protein translocase subunit SecA (Escherichia coli (strain K12)) (UniProt P10408); assay: Assay to Identify E. coli SecA ATPase Inhibitors; type: functional; conditions: 30 µM
# [2] = target: T1, Ubiquitin-activating enzyme e1, putative (Leishmania donovani (strain BPK282A1)) (UniProt E9BSI1); assay: Leishmania donovani Ubiquitin Activating Enzyme (LdE1); type: functional; conditions: 30 µM
# T1 sequence (whole entry): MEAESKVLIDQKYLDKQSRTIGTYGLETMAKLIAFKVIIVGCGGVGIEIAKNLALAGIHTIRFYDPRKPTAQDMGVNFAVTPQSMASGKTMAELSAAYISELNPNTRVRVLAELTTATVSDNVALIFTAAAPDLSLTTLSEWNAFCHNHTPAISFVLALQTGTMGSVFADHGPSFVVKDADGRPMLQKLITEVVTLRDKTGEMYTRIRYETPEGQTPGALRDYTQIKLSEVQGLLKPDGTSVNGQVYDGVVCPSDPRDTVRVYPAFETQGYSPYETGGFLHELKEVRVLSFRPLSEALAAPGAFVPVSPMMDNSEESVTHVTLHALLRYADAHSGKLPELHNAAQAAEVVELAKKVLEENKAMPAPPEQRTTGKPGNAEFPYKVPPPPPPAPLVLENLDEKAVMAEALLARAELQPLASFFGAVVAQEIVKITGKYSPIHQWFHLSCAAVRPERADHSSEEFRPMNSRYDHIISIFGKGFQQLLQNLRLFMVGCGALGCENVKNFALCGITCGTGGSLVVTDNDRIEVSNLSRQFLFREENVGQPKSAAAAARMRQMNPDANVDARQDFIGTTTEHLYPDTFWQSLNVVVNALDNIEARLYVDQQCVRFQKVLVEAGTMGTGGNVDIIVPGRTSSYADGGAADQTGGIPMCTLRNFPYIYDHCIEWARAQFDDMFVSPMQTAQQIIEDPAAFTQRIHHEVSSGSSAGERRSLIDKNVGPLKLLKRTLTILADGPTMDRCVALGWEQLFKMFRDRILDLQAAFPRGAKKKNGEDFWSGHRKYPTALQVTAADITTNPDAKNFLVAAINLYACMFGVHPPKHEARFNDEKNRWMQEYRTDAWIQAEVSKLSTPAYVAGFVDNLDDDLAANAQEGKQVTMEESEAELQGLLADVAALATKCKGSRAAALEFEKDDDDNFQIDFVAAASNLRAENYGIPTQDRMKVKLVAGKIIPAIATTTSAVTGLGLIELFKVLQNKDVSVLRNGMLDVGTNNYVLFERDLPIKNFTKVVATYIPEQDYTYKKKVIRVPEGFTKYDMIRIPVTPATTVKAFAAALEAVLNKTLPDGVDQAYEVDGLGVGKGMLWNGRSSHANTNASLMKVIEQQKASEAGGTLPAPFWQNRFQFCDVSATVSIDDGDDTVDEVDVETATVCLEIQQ
# [3] = target: AMP-activated protein kinase, AMPK (Homo sapiens) (UniProt P54646+O43741+P54619+Q9UGJ0+Q9Y478+Q13131+Q9UGI9); assay: AMP-dependent Kinase enzyme assay. An in vitro enzyme assay that detects ADP turnover that is directly proportional to AMPK activity. This uses naive AMPK that is activated during the assay with MK-8722; type: functional; conditions: 30 µM
# [4] = target: Sialic acid-binding Ig-like lectin 9 (Homo sapiens) (UniProt Q9Y336); assay: Hs-Siglec9 ALPHAscreen SOP 20170721; conditions: 10 µM
# Chain of Sialic acid-binding Ig-like lectin 9 (Homo sapiens) (Q9Y336 whole entry): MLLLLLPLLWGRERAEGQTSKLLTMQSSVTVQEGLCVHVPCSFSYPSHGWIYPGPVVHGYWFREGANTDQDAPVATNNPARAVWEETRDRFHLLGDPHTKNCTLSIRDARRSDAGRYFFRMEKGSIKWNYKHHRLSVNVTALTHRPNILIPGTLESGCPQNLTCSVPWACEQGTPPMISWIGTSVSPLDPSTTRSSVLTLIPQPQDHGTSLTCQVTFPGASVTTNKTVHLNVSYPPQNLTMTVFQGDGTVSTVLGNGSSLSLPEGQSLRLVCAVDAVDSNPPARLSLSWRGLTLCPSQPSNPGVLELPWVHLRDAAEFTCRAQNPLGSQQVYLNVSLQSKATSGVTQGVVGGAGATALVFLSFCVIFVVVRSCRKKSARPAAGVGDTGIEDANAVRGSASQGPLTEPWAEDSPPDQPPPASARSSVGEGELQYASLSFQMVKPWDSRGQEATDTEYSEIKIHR
# Trypanosoma cruzi = assay: Trypanosoma cruzi phosphomannomutase and mannose-1-phosphate guanylyltransferase assay; type: functional; conditions: 10 µM
# [5] = target: T2, Arginase-2, mitochondrial (Homo sapiens) (UniProt P78540); assay: in vitro enzyme assay to detect the production of urea directly proportional to the activity of Arginase II; type: functional; conditions: 33.3 µM; also: in the data most compounds retested in dose-response had high values
# T2 sequence (whole entry): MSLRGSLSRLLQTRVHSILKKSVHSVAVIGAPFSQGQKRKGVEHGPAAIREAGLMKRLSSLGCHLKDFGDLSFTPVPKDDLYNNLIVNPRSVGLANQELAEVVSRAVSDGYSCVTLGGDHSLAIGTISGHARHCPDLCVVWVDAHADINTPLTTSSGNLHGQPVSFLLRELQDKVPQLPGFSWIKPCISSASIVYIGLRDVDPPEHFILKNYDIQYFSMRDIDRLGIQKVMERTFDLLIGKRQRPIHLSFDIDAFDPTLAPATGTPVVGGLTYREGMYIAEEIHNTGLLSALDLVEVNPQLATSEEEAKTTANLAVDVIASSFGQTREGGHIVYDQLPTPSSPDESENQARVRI
# [6] = target: T3, Proteasome subunit beta (Trypanosoma cruzi) (UniProt O96673); assay: Trypanosoma cruzi proteasome chymotrypsin-like activity (TcProtChymo) assay.; also: in the data most compounds retested in dose-response had high values; type: functional; conditions: 9.37 µM
# T3 sequence (whole entry): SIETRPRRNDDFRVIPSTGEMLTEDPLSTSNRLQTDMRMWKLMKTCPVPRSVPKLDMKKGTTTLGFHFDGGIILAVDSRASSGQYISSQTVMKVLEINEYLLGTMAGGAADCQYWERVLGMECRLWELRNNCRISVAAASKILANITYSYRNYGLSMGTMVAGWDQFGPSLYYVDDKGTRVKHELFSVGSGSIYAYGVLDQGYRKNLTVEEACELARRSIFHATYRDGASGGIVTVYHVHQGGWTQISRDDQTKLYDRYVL
# Homo sapiens = species on record: Homo sapiens; assay: To identify inhibition of the IFN signalling (Jak-Stat) pathway via expression of an eGFP reporter gene under the control of an IFN-stimulated response element (ISRE) containing MxA promoter.; type: functional; conditions: 30 µM
# [7] = target: T4, Tyrosyl-tRNA synthetase, putative (Trypanosoma cruzi (strain CL Brener)) (UniProt Q4DSP6); assay: Trypanosoma cruzi tyrosyl tRNA synthetase (TcYRS) _High Tyrosine SOP; type: functional; conditions: 30 µM; also: in the data most compounds retested in dose-response had high values
# T4 sequence (whole entry): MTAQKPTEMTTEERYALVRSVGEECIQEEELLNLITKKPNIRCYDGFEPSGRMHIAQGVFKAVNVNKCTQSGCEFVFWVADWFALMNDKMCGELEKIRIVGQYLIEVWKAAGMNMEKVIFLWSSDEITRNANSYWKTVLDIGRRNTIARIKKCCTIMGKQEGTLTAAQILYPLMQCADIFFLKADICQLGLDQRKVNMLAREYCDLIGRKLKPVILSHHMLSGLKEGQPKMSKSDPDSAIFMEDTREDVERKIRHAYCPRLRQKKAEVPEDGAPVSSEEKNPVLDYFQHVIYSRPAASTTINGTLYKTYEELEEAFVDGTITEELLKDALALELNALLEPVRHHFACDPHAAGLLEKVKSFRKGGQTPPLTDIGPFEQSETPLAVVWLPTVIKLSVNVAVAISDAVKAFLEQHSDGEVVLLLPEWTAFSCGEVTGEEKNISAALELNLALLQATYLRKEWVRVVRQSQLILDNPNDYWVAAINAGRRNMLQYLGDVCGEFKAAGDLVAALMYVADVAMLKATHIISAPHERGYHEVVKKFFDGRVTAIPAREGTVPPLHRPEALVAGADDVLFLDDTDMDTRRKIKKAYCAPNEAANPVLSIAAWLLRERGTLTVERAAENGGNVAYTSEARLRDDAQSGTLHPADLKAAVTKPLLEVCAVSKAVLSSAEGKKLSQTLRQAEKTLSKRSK
# [8] = target: T4, Tyrosyl-tRNA synthetase, putative (Trypanosoma cruzi (strain CL Brener)); assay: Trypanosoma cruzi tyrosyl tRNA synthetase (TcYRS) SOP; type: functional; conditions: 30 µM
# [9] = target: Chromo domain-containing protein 1 (Saccharomyces cerevisiae (strain ATCC 204508 / S288c) (Baker's yeast)) (UniProt P32657); assay: ScCHD-1 Enzyme Inhibition Assay; type: functional; conditions: 30 µM; also: in the data most compounds retested in dose-response had high values
# Chain of Chromo domain-containing protein 1 (Saccharomyces cerevisiae (strain ATCC 204508 / S288c) (Baker's yeast)) (P32657 whole entry, the tested form may be a part): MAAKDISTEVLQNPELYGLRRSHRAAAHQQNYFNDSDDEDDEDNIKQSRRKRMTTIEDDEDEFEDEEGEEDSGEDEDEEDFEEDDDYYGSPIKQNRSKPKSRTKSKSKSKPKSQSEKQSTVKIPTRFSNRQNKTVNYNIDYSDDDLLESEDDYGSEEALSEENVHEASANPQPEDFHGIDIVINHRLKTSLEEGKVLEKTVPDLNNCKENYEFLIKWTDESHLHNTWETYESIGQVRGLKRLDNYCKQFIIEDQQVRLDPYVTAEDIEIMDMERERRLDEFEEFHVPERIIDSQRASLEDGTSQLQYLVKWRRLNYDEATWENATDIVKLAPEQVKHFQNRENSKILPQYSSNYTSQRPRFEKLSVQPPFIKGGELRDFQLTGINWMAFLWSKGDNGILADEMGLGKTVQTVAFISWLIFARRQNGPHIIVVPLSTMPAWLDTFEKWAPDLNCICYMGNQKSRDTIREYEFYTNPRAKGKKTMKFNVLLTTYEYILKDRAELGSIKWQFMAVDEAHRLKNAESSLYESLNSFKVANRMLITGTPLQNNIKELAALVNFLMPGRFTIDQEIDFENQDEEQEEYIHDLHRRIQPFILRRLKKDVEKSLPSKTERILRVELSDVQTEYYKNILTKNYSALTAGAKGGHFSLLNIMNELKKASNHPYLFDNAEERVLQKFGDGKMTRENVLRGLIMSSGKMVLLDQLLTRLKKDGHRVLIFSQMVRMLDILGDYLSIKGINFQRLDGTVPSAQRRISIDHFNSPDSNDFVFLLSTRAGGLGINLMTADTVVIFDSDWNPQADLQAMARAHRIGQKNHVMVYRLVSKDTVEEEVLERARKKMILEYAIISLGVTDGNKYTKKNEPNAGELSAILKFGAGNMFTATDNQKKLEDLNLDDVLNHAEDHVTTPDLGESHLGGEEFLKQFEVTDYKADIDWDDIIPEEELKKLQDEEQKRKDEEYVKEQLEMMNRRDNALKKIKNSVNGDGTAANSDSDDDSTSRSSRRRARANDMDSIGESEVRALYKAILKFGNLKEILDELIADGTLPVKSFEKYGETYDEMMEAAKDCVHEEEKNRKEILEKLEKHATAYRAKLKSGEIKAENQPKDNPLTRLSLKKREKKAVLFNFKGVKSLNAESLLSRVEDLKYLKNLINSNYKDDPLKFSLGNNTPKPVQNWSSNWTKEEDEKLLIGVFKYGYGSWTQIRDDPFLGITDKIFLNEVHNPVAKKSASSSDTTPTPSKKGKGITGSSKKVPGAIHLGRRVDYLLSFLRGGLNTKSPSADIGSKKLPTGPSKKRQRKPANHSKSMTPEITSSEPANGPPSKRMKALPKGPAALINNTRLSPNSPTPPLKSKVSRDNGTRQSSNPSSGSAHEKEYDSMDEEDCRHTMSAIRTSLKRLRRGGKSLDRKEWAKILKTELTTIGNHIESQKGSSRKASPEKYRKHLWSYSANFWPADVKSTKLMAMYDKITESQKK
# Chain of Protein translocase subunit SecA (Escherichia coli (strain K12)) (P10408 whole entry): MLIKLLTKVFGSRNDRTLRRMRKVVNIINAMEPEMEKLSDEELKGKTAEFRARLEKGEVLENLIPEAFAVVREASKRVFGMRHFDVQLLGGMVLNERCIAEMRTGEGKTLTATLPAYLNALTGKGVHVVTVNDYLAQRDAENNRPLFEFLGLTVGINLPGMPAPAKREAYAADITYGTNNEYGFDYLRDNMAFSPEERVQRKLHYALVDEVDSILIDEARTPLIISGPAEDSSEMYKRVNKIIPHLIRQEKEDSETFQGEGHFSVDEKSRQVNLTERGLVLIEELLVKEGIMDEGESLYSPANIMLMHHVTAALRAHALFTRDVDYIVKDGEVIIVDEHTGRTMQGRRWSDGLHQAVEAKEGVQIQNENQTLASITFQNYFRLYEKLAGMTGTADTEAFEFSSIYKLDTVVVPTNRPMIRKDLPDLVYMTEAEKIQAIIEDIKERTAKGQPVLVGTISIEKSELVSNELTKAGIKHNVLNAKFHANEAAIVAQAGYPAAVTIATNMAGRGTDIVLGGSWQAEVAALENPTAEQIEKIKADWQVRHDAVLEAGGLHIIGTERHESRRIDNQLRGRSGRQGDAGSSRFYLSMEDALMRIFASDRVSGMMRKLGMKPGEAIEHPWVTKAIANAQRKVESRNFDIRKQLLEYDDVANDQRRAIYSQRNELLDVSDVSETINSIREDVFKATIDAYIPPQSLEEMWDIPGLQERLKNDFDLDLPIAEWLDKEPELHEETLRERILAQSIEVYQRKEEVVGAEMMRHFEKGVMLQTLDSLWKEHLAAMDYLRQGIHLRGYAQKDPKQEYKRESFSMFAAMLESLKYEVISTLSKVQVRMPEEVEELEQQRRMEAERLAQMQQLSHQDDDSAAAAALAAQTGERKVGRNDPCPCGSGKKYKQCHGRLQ
SMILES,Percent Effect [1],Percent Effect [2],Percent Effect [3],Percent Effect [4],Percent Effect (Trypanosoma cruzi),Percent Effect [5],Percent Effect [6],Percent Effect (Homo sapiens),Percent Effect [7],Percent Effect [8],Percent Effect [9]
CN1CCCC1c1cccc(Cc2ccccc2F)n1 (stereo not drawn),-3.07%,-20.3%,13.4%,1.77%,-0.79%,-3.02%,-1.87%,49.3%,14%,11.7%,0.4%
O=C(c1ccn(-c2cccc(F)c2)n1)N1CCCC(n2cccn2)C1 (stereo not drawn),-4.17%,2.6%,4.13%,0.275%,5.78%,-1.05%,13.3%,2.64%,0%,7.06%,-16.1%
CCc1nc2n(n1)CC(Nc1cc(C)nc3ncnn13)CC2 (stereo not drawn),-3.29%,8.22%,-10.8%,12.4%,5.68%,8.64%,14.4%,18.4%,3.23%,12.5%,-7.89%
CCOc1ccnc(N2CCN(C(=O)c3cc(Cl)c[nH]3)CC2)n1,-4.52%,12.7%,0.626%,5.17%,1.98%,0.38%,2.54%,0.798%,9.36%,21.5%,-5.03%
COc1cc2cc(C(=O)N[C@@H](C)C(=O)O)n(C)c2c(OC)c1OC,0.309%,4%,0.773%,3.31%,-5.89%,-12.8%,13.1%,0.994%,8.47%,7.69%,-9.47%
COC(=O)C1CCN(c2cncc(-n3nc(C)cc3C)n2)CC1,-4%,0%,4.1%,5.66%,-7.03%,4.17%,15.6%,12.6%,3.96%,3.66%,-8.43%
Cc1cccc(OCCC(=O)N2CCCN(CC(N)=O)CC2)c1C,-3.47%,17.7%,-7.09%,14.1%,1.6%,-3.42%,4.34%,-12.7%,1.48%,16.5%,-5.52%
Cc1ccc(F)c(-n2nnc(C(=O)O)c2-c2ccncc2)c1,-0.715%,13.2%,2.72%,-1.83%,-3.8%,-2.37%,22.7%,-8.42%,3.19%,10.4%,-1.85%
